Composite z-score and z-score data for 17 compounds are collected here from PubChem BioAssay.

The subject of assay [1] is XIP peptide (Xip251-270) binding. Briefly: XIP fragment 251-270 binding compounds – biochemical, small-molecule microarray, fluorescence 635/667 nm, 0.1 µg/mL protein, primary screen (AID 1182). The following applies: fluorescent protein binding, 635 nm, higher = more signal, called active from +8 up or from −8 down.
In assay [2] the test system is XIP peptide (Xip251-270). Briefly: compounds binding XIP fragment 251-270 – biochemical, small-molecule microarray, fluorescence 635/667 nm, 0.5 µg/mL protein, primary screen (AID 1183). The following applies: fluorescence 635 nm, higher = more signal.
Assay [3] is described as follows: blood-stage malaria parasite viability loss – strain 3D7, DAPI fluorescence, 100 nL, primary screen (AID 1184).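 Further: parasites grown inside human red blood cells in medium with human serum.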 The following applies: P. falciparum 3D7 growth, 3 d, higher = more signal.
Assay [4] has as its target Homeobox protein Hox-A13 (Mus musculus) (UniProt Q62424). Briefly: disruptors of Hoxa13 oligonucleotide interaction – biochemical, fluorescence polarization, labeled oligonucleotide, primary screen (AID 1185). The following applies: Hoxa13:DNA binding, 15 min, higher = more signal, called active from +8 up or from −8 down. Background: In fluorescence polarisation assays a small probe gives low polarisation when free and higher when bound to something large.

The nature of assay [5]: blockers of DNA damage checkpoint Chk1 activation – imaging, HeLa, hydroxyurea, phospho-Chk1 antibody, percent positive cells, primary screen (AID 1186). The following applies: hydroxyurea-induced phospho-Chk1 immunofluorescence imaging, higher = more signal.
Assay [6] is described as follows: blockers of DNA damage checkpoint Chk1 activation – imaging, HeLa, hydroxyurea, phospho-Chk1 nuclear intensity, primary screen (AID 1187). The settings on record: hydroxyurea-induced phospho-Chk1 immunofluorescence imaging, higher = more signal.

The source made the active and inactive calls. Unless noted, how the calls were made is not given here.

Homeobox protein Hox-A13 (Mus musculus), sequence (Q62424 whole entry, looked up): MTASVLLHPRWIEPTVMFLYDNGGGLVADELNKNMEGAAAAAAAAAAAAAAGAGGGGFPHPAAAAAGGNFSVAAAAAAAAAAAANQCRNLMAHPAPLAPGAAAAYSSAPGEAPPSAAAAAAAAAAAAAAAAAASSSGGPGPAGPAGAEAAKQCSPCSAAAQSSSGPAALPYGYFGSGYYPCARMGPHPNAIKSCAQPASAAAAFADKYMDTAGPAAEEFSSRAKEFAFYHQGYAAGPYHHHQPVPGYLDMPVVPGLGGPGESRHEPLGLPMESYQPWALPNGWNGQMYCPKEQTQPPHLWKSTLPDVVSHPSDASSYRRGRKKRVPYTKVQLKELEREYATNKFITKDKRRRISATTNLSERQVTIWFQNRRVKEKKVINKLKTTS

Regarding `C#CCN(CC=C(C)C)[C@H](CO)c1ccccc1`, the results for the composite z-score in assay [1] and in assay [2] were 0.102 (inactive) and -0.564, respectively. The z-score is -1.34 in assay [3], -0.2 (inactive) in assay [4], 0.557 (inactive) in assay [5] and 0.457 (inactive) in assay [6].

`CCCCCN1CC=CC23O[C@@H]4/C=C\CCCOC(=O)C4[C@H]2C(=O)N(CCCO)[C@@H]3C1=O` (some centres not stated): the composite z-score in assay [1] was 1.75 (inactive); in assay [2], 0.772. Besides, the z-score in assay [3] was -0.332; in assay [4], -5.09 (inactive); in assay [5], -0.297 (inactive); in assay [6] it was -0.426 (inactive).

With `COCC(=C=CC[C@H](O)c1ccccc1OCCO)C[C@H](O)c1cc(Cl)cc(Cl)c1O`, the composite z-score is 0.549 (inactive) in assay [1] and 0.736 in assay [2]. For the same compound, the z-score in assay [3] was -0.254; in assay [4] it was -3.5 (inactive); in assay [5] it was 1.36 (inactive); in assay [6], 0.764 (inactive).

Consider `O=C1NC(=O)C2C1C=CC(C(O)c1cccc3ccccc13)N2Nc1ccccn1` (configuration not stated), for which the composite z-score in assay [1] is -0.219 (inactive); in assay [2] it was 0.395. Moreover, the z-score in assay [3] is 0.181; in assay [4], -1.71 (inactive); in assay [5] it was -0.146 (inactive); in assay [6], -0.382 (inactive).

Turning to `COC(=O)[C@@]1(Cc2ccc(OC)cc2)[C@H]2c3cc(C(=O)N(C)C)n(CCN4CNCC4=O)c3C[C@H]2CN1C(=O)c1ccccc1`, the values for the composite z-score in assay [1] and in assay [2] were 0.384 (inactive) and -0.144, respectively. The z-score was -1.23 in assay [3], -4.73 (inactive) in assay [4], -0.648 (inactive) in assay [5] and -0.397 (inactive) in assay [6].

Regarding `CCOC1=C2C(CN(S(=O)(=O)c3ccc(C)cc3)C2c2ccc(C)cc2)C2C(=O)N(c3ccccc3)C(=O)C2C1` (configuration not stated), the composite z-score in assay [1] was -0.0729 (inactive); in assay [2], 0.457. The z-score in assay [3] was 0.694; in assay [4], -1.82 (inactive); in assay [5] it was 0.218 (inactive); in assay [6], 0.402 (inactive).

As to `Cc1ccc(S[C@]2(C(=O)NCC(F)(F)F)CC(=O)N(C(C)C)[C@@H]2c2ccc(CO)cc2I)cc1`, the composite z-score in assay [1] was -0.268 (inactive); in assay [2], -0.467. For the same compound, the z-score was -0.181 in assay [3], -2.7 (inactive) in assay [4], 0.295 (inactive) in assay [5] and 0.84 (inactive) in assay [6].

In the case of `COCCCN1C(=O)[C@@]2(Cc3ccccc31)c1ccccc1C(=O)N(Cc1ccccc1C(F)(F)F)[C@H]2c1ccc(CO)cc1`, the composite z-score in assay [1] is -0.219 (inactive); in assay [2], 0.55. In addition, the z-score in assay [3] is -0.698; in assay [4] it was -0.825 (inactive); in assay [5], 0.25 (inactive); in assay [6], 0.49 (inactive).

Turning to `O=C1O[C@H](c2ccccc2)[C@H](c2ccccc2)N2[C@H]1[C@@H](C(=O)Nc1nc3ccccc3s1)[C@]1(C(=O)Nc3ccc(C#CC4(O)CCCCCC4)cc31)[C@H]2c1ccc(OCCO)cc1`, the composite z-score in assay [1] was 2.25 (inactive); in assay [2], 0.663. Moreover, the z-score was -1.8 in assay [3], -0.979 (inactive) in assay [4], 0.341 (inactive) in assay [5] and 0.346 (inactive) in assay [6].

Turning to `C=CCNC(=O)[C@@H]1[C@H]2C(=O)O[C@H](c3ccccc3)[C@H](c3ccccc3)N2[C@H](c2ccccc2OCCO)[C@@]12C(=O)N(C(=O)OCCOC)c1ccc(C#CCNC(N)=O)cc12`, the composite z-score in assay [1] was 0.347 (inactive); in assay [2], 0.66. The z-score in assay [3] is -0.531; in assay [4], -1.84 (inactive); in assay [5], -0.189 (inactive); in assay [6], -0.159 (inactive).

With `CCOC(=O)C1=CCC(c2ccc(C)cc2)N(S(=O)(=O)c2ccc(C)cc2)C1` (configuration not stated), the composite z-score was 0.34 (inactive) in assay [1] and 0.46 in assay [2]. For the same compound, the z-score in assay [3] was -1.65; in assay [4], -2.32 (inactive); in assay [5] it was 0.283 (inactive); in assay [6], 0.449 (inactive).

Take `COCCCNC(=O)C1N=C(c2ccc(OCCCO)cc2)N(c2ccccc2)O1` (configuration not stated): the composite z-score is 1.84 (inactive) in assay [1] and 0.779 in assay [2]. Further, the z-score in assay [3] was -0.572; in assay [4], -2.25 (inactive); in assay [5], -0.0836 (inactive); in assay [6], 0.164 (inactive).

`[N-]=[N+]=NCc1ccccc1[C@@H]1OC(c2ccc(OCCCO)cc2)=N[C@]1(CCS(=O)(=O)c1ccccc1)C(=O)NCc1ccccc1`: the composite z-score is 0.212 (inactive) in assay [1] and 0.838 in assay [2]. For the same compound, the z-score was -2.5 in assay [3], -0.438 (inactive) in assay [4], 0.21 (inactive) in assay [5] and -0.126 (inactive) in assay [6].

Turning to `C=C(C)C1C(=C)CN([C@H](CO)c2ccccc2)C1=O` (some centres not stated), the composite z-score in assay [1] was -0.389 (inactive); in assay [2], -0.149. In addition, the z-score in assay [3] was -0.977; in assay [4], -2.61 (inactive); in assay [5], -0.347 (inactive); in assay [6], -0.339 (inactive).

In the case of `COc1ccc(C(O)C2C=CC3C(=O)NC(=O)C3N2Nc2ccccn2)cc1` (configuration not stated), the figures for the composite z-score in assay [1] and in assay [2] were -1.2 (inactive) and 0.658, respectively. Besides, the z-score in assay [3] was 0.557; in assay [4] it was -1.88 (inactive); in assay [5], 0.723 (inactive); in assay [6], 0.51 (inactive).

With `C[C@@]1([C@@H](NC(=O)c2ccccc2)c2ccc(-c3ccccc3)cc2)C[C@H]1C1CCCCC1`, the values for the composite z-score in assay [1] and in assay [2] were 0.192 (inactive) and -1.44, respectively. Moreover, the z-score in assay [3] was -0.206; in assay [4], -0.0623 (inactive); in assay [5], 0.664 (inactive); in assay [6] it was -0.296 (inactive).

Consider `COC(=O)C(CC#Cc1ccc2c(c1)[C@]1(C(=O)N2)[C@H](c2ccc(O)cc2)N2[C@H](c3ccccc3)[C@H](c3ccccc3)OC(=O)[C@H]2[C@@H]1C(=O)Nc1nc2ccccc2s1)C(=O)OC`, for which the composite z-score in assay [1] is 1.09 (inactive); in assay [2] it was 0.833. Further, the z-score in assay [3] was -0.591; in assay [4] it was -0.645 (inactive); in assay [5], -0.0827 (inactive); in assay [6] it was -0.46 (inactive).
